# Laboratory results from PubChem BioAssay AID1850 (Southern Research Specialized Biocontainment Screening …, 2009).
# Out of some 310,000 compounds screened, about 1,000 (0.32%) were called active. Only a sample is shown. Potency and affinity values are given separately. Unmarked numbers belong to inactive results. The rule behind the calls is not given here.
# Experiment: Inhibition of PhoP regulon, Salmonella typhi GFP reporter cells, confirmation, 4 h (AID 1850);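 note: 0% = induced wells with vehicle and 100% = uninduced wells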
# Settings: Salmonella Typhi PhoP-promoter GFP reporter, fluorescence, at 50 µM, stronger effect = higher value
row,Compound,inhibition
1,Cc1cc(OCC(=O)Nc2ccc(OCc3ccccc3)cc2)nc(C(C)C)n1,-4.55%
2,O=C(CCn1cnc(-c2ccccc2)c1-c1ccccc1)N/N=C/c1ccccc1O,-2.92%
3,COc1cccc(-c2ccc(SCC(=O)NC3CCCC3)nn2)c1,-7.47%
4,CCN1CCN(C(=O)CCS(=O)(=O)c2cc3c(cc2Cl)NC(=O)CO3)CC1,12.4%
5,CCn1c(C)cc(/C=C2/SC(=S)N(CC(=O)O)C2=O)c1C,6.61%
6,O=C(Oc1cccc(NC(=O)c2ccco2)c1)c1cccc(S(=O)(=O)N2CCCCC2)c1,2.38%
7,CCn1c(=N)n(CC(=O)c2ccc(Br)s2)c2ccccc21,11.2%
8,Cn1c(=N)n(CC(=O)c2ccc(Br)s2)c2ccccc21,-0.89%
9,N=c1n(CC(=O)c2cccs2)c2ccccc2n1Cc1ccccc1,11.7%
10,CCN(CC)CCn1c(=N)n(CC(=O)c2ccc(Br)s2)c2ccccc21,14.1%
11,CCc1cc(CNC(=O)C2CCC(=O)N(CCc3ccc(OC)cc3)C2)on1 (stereo unspecified),-3.38%
12,CCOC(=O)C1=C(c2ccccc2)NC(N)=NC1c1ccc(OCc2ccc(Cl)cc2)c(OC)c1 (stereo unspecified),0.34%
13,CCOC(=O)C1=C(c2ccccc2)Nc2ncnn2C1c1ccc(C(=O)O)cc1 (stereo unspecified),-0.92%
14,Cc1ccc(SCc2cc(=O)[nH]c(N3CCOCC3)n2)cc1,4.21%
15,C#CCOCCOCCOCCNc1nc(N2CCN(C(=O)CCCCCCCCCCNC(=O)Cn3cc(C[C@@H](C)O)nn3)CC2)nc(N2CCN(C(=O)CCCCCCCCCCNC(=O)[C@H](CCCN=C(N)N)n3cc(C[C@@H](C)CC)nn3)CC2)n1,25.7%
16,C#CCOCCOCCOCCNc1nc(N2CCN(C(=O)CCCCCCCCCCNC(=O)[C@@H](CCSC)n3cc(CCO)nn3)CC2)nc(N2CCN(C(=O)CCCCCCCCCCNC(=O)[C@H](CCCN=C(N)N)n3cc(C[C@@H](C)CC)nn3)CC2)n1,-10.5%
17,C#CCOCCOCCOCCNc1nc(N2CCN(C(=O)CCCCCCCCCCNC(=O)[C@H](CCCCN)n3cc(CCO)nn3)CC2)nc(N2CCN(C(=O)CCCCCCCCCCNC(=O)[C@H](CCCCN)n3cc(CCCC(=O)O)nn3)CC2)n1,-30.2%
18,C#CCOCCOCCOCCNc1nc(N2CCN(C(=O)CCCCCCCCCCNC(=O)[C@H](CCCCN)n3cc(CCCC(=O)O)nn3)CC2)nc(N2CCN(C(=O)CCCCCCCCCCNC(=O)[C@H](CCCN=C(N)N)n3cc(C[C@@H](C)CC)nn3)CC2)n1,13.7%
19,C#CCOCCOCCOCCNc1nc(N2CCN(C(=O)CCCCCCCCCCNC(=O)[C@H](CCCCN)n3cc(C[C@@H](C)CC)nn3)CC2)nc(N2CCN(C(=O)CCCCCCCCCCNC(=O)[C@@H]([C@H](C)O)n3cc(C)nn3)CC2)n1,51.8%
20,C#CCOCCOCCOCCNc1nc(N2CCN(C(=O)CCCCCCCCCCNC(=O)[C@H](CCCCN)n3cc(C)nn3)CC2)nc(N2CCN(C(=O)CCCCCCCCCCNC(=O)[C@H](CCCCN)n3cc(CCCC(=O)O)nn3)CC2)n1,-29.8%
21,C#CCOCCOCCOCCNc1nc(N2CCN(C(=O)CCCCCCCCCCNC(=O)[C@H](CCCCN)n3cc(CCCC(=O)O)nn3)CC2)nc(N2CCN(C(=O)CCCCCCCCCCNC(=O)[C@H](CCCCN)n3cc(CCCC(=O)O)nn3)CC2)n1,0.23%
